Bioassay records as filed in PubChem.
Only a selection was taken, and hits are over-represented in it overall.
ALOX12 inh: Primary qHTS assay for inhibitors of human arachidonate 12S-lipoxygenase (ALOX12): Round 2. Potency, µM (doses to about 108 µM), for inactives: at the top dose activity change, negative = inhibition, most hits filed as inhibitors. purified 12hLO, xylenol orange hydroperoxide absorbance. Polyunsaturated fatty acid lipoxygenase ALOX12 (Homo sapiens), P18054. AID 1671190, 2021. 580,000 compounds, 1.1% hits; note: potency is the fitted concentration of half-maximal effect
Target sequence (P18054 whole entry, looked up): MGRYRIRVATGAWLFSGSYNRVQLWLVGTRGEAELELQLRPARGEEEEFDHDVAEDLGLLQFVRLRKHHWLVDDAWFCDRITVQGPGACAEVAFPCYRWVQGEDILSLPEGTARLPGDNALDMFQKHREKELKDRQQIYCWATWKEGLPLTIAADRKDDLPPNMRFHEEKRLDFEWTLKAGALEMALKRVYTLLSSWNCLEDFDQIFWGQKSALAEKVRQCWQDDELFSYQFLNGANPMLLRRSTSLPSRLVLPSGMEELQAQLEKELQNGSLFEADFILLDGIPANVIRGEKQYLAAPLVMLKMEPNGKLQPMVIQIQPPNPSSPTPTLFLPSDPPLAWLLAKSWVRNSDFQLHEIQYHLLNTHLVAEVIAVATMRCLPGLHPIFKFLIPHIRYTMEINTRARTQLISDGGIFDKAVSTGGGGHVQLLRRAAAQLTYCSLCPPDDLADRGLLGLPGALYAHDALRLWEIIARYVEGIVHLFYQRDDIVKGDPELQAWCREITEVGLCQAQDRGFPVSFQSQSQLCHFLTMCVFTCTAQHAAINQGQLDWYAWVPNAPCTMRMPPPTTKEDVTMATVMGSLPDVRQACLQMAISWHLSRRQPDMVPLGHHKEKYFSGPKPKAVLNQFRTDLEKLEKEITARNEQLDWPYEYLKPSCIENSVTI
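Purified human 12hLO at 150 nM in 25 mM Hepes, 0.01% Triton X-100, pH 7.0, preincubated 15 min at room temperature with compound. Reaction started with 40 uM arachidonic acid, 30 min at room temperature. Hydroperoxide measured by Fe-xylenol orange, 573/405 nm absorbance ratio.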
IL1B secr inh: qHTS for Inhibitors of Inflammasome Signaling: IL-1-beta AlphaLISA Primary Screen. AID 743279, 2014. 360,000 compounds, 4.7% hits. THP-1 LPS/ATP IL-1B secretion, AlphaLISA, 16 h; hits give low values. activity change, % at 57.5 µM; in the data active = activity change below about -50%; inconclusive = mostly about -30% to -49%
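THP-1 cells pretreated 1 hr with compounds (up to 57.5 uM final), then stimulated with LPS (250 ng/mL final) plus ATP (1.25 mM final); secreted IL-1B measured by AlphaLISA after 16 hr, decreased signal indicating inhibition.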
HT1080 IDH1KD tx: qHTS for induction of synthetic lethality in tumor cells producing 2HG: qHTS for the HT-1080-IDH1KD cell line. HT-1080 IDH1 knockdown viability, ATP luminescence, 48 h. 360,000 compounds, 2% hits. Potency, µM (top dose mostly 46.1 µM), for the others: top-dose activity, negative = toxicity, hits mostly cytotoxic;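 note: potency is the fitted concentration of half-maximal effect; 0% = DMSO wells and -100% = cell-free medium wells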
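HT-1080-IDH1KD cells (IDH1 knocked down), 750/well in RPMI with 5% FBS, treated with compound 48 h at 37 degrees C. Viability by CellTiter-Glo luminescence, normalised to DMSO and no-cell wells; concentration-response curves classed.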
DT40 TDP1 CPT: qHTS for Inhibitors of human tyrosyl-DNA phosphodiesterase 1 (TDP1): qHTS in cells in presence of CPT; chicken DT40 Tdp1-/-;hTDP1 cells + 20 nM CPT, ATP luminescence, 48 h; Potency, µM (doses to about 46.2 µM), for inactives: at the highest dose activity change, negative = growth inhibition, most hits filed as inhibitors; 420,000 compounds, 12% hits; AID 686979, 2013; note: potency is the fitted concentration of half-maximal effect; nearly all actives have a fitted effect of over 55% in size
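Chicken DT40 Tdp1-/- cells stably complemented with human TDP1 were seeded at 400 cells/well in medium containing 20 nM camptothecin, exposed to pin-transferred compounds, and grown at 37 °C for at least 48 hr. Viability was read as ATP luminescence.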
TDP1 cell noCPT: qHTS for Inhibitors of human tyrosyl-DNA phosphodiesterase 1 (TDP1): qHTS in cells in absence of CPT. DT40 Tdp1-/- hTDP1 cells, no CPT, ATP luminescence, 48 h. Potency, µM (titrated, usually from 46.2 µM), inactives show at the top dose activity change, negative = growth inhibition, hits mostly inhibitors. 420,000 compounds, 15% hits; note: potency is the fitted concentration of half-maximal effect; nearly all actives have a fitted effect of over 55% in size
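Cells were dispensed at 400 per well, compounds added by pin tool, plates incubated ≥48 hr at 37 °C, then CellTiter-Glo added for 30 min at room temperature before luminescence reading. Line: DT40 Tdp1-/- complemented with hTDP1; camptothecin omitted.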
HT1080NT lethal: qHTS for induction of synthetic lethality in tumor cells producing 2HG: qHTS for the HT-1080-NT fibrosarcoma cell line; HT-1080-NT fibrosarcoma viability, CellTiter-Glo ATP luminescence, 48 h; Potency, µM (titrated, usually from 46.1 µM), without a hit: top-dose activity, negative = less viability, actives largely listed as cytotoxic; 360,000 compounds, 1.6% hits;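 note: NT is the 2HG producing partner of a matched IDH1 knockdown line; potency is the fitted concentration of half-maximal effect; 0% = DMSO-treated cells and -100% = media-only wells without cells; nearly all actives have a fitted effect of over 55% in size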
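Toxicity toward the 2HG-producing NT line was scored as %Activity, normalised to DMSO and no-cell wells, from CellTiter-Glo luminescence after 48 hours' treatment.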
* marks the source's active call; other numbers are inactive results; ? = inconclusive; nt = no result shown; [ ] = remark or other dose. Unless noted, calls come from the whole dose curve; as a rule, active = well fitted curve in the direction sought with a large enough effect; inconclusive = small, poorly fitted or top-dose-only effect, or another doubt; inactive = no such curve, though single readings can be large; an effect the other way counts as inactive or inconclusive. Unless noted, % is set by controls: 0 for no effect and ±100 for the full control effect.

SMILES | ALOX12 inh | IL1B secr inh | HT1080 IDH1KD tx | DT40 TDP1 CPT | TDP1 cell noCPT | HT1080NT lethal
Cc1ccc(-c2cccc(C3CC=CC4C3C(=O)N(Cc3ccccc3)C4c3cc(C)ccc3F)c2)cc1 (stereo not drawn) | 8% | 33 | -1% | 16µM* | 15µM* | -20%
O=C(NC(=S)Nc1ccc(NC(=O)c2cccs2)cc1)c1cc2ccccc2o1 | 1% | 8 | 18µM* | 13µM* | ? | 21µM*
CCSc1nc2n(n1)C(c1ccc(CC)cc1)C(C(=O)Nc1ccccc1OC)=C(C)N2 (stereo not drawn) | -3% | nt | nt | 16µM* | 23µM* | nt
CN(C)Cc1ccccc1CNC(=O)c1nn(-c2ccccc2)c2c1CCC2 | 7% | nt | nt | nt | nt | nt
COc1cccc2c1OC1(CCN(C(C)=O)CC1)N1N=C(c3ccccc3OC(F)F)CC21 (stereo not drawn) | -12% | nt | nt | nt | nt | nt
CC(NC(=O)CC1CCCO1)c1ccc(-c2ccccc2)cc1 (stereo not drawn) | 29% | nt | nt | nt | nt | nt
O=C(O)C(c1c[nH]c2ccc(Br)cc12)N1CCN(CCOc2ccc(Cl)cc2)CC1 (stereo not drawn) | -26% | nt | nt | nt | nt | nt
Oc1ccc(C[C@@H]2CNCCN2CC2(c3ccccc3)CC2)cc1 | -12% | ? | 2% | ? | ? | -11%
CCc1ccc(-c2nc(CS(=O)CC(=O)NCc3ccccc3)c(C)o2)cc1 (stereo not drawn) | -29% | 15 | -7% | -5% | -15% | -8%
COc1cc(=O)n2c(c1C(=O)Nc1cccc(F)c1C)CCCC2 | -5% | nt | nt | nt | nt | nt
COc1ccc2c(C)c(CC(=O)NC3CC(C)(C)NC(C)(C)C3)c(=O)oc2c1OC | 0% | nt | nt | nt | nt | nt
CCOc1ccc2nc(SCC(=O)N3CCN(S(=O)(=O)c4ccccc4)C3)[nH]c2c1 | 26% | nt | nt | nt | nt | nt
CCOC(=O)COc1ccc(C2NC(C(=O)O)CS2)cc1 (stereo not drawn) | 32µM* | -5 | 0% | 4% | -6% | -1%
O=C(Nc1ccccc1)c1ccc(-c2ccccc2Cl)o1 | ? | -17 | -5% | 21µM* | 18µM* | 0%
O=C(Nc1cc(Cl)ccc1Cl)C1(c2cccs2)CCOCC1 | -16% | nt | nt | 16µM* | 21µM* | nt
CCOc1ccccc1N1CCN(c2nc3ccccc3nc2C(C#N)C(=O)OC)CC1 (stereo not drawn) | 0% | 18 | 10% | 23µM* | 15µM* | 9%
O=C(NCc1cccnc1)c1ccc(-c2cc3ccccc3oc2=O)cc1 | -9% | -22 | ? | 12µM* | ? | ?
CCN(CC)S(=O)(=O)c1cc(NC(=O)C(=O)c2c(-c3ccccc3)cc3ccccn23)ccc1C | -10% | 2 | -19% | 21µM* | 23µM* | -3%
O=C(Cc1cccs1)NCCSc1c(-c2ccc(Cl)cc2)[nH]c2ccccc12 | -6% | -17 | ? | 18µM* | 13µM* | ?
Cc1ccc(NC(=O)Cn2cc(C#N)c3ccccc32)cc1F | 2% | nt | nt | nt | nt | nt
C=CCSc1ccccc1NC(=O)c1sccc1C | -1% | nt | nt | nt | nt | nt
CCC(C(=O)NCc1ccc(C)cc1)c1ccccc1 (stereo not drawn) | 25µM* | 2 | 3% | -2% | -27% | 1%
COc1ccc(-n2c(=S)[nH]c3cc(C(=O)NCc4ccco4)ccc3c2=O)cc1OC | 3% | 12 | 17% | -20% | -25% | 14%
CCCN(Cc1ccccc1)C(=S)Nc1ccc(OCC)cc1 | 0% | -58* | -13% | ? | 18µM* | -24%
CCN(CC)c1nc(N)c(C#N)c(CC#N)c1C#N | 5% | 48 | 2% | -24% | -19% | -4%
SMILES | ALOX12 inh | IL1B secr inh | HT1080 IDH1KD tx | DT40 TDP1 CPT | TDP1 cell noCPT | HT1080NT lethal
CC(C)=CCc1c(O)cc2c(=O)c3ccc(O)cc3oc2c1O | ? | 13 | 3% | -16% | ? | 3%
COc1ccc(C)cc1N(C(=O)c1ccco1)C(C(=O)NC1CCCC1)c1ccc(N2CCOCC2)cc1 (stereo not drawn) | -2% | -58* | -1% | -13% | 9.2µM* | -3%
O=C(COc1ccc(Cl)cc1Cl)NCc1ccncc1 | -29% | 9 | 6% | -13% | -30% | -5%
CCC(C)NCCOCCOc1ccc(C)cc1Br (stereo not drawn) | ? | -27 | ? | -25% | ? | ?
CN(Cc1ccccc1)C(=O)c1ncn(C)c1C(=O)N(C)Cc1ccccc1 | ? | 16 | 8% | -12% | -25% | 0%
COc1ccc(CNC(=O)c2ccc3[nH]c(C)c(C)c3c2)c(OC)c1 | -28% | nt | nt | -9% | ? | nt
O=C(O)COc1ccc(/C=N/NC(=O)/C(=C/C=C/c2ccccc2)NC(=O)c2ccccc2)cc1 | 10% | -8 | 1% | -8% | 17% | -15%
CC1=NN(C(=O)c2ccc(C)o2)C(O)(c2ccccc2)C1 (stereo not drawn) | 13% | 10 | 2% | 4.6µM* | 4.6µM* | 4%
CCOc1ccccc1NS(=O)(=O)c1c(C)cc(C)cc1C | -10% | nt | nt | nt | nt | nt
CCn1c(SCc2nc(-c3ccccc3OC)no2)nnc1-c1ccco1 | -4% | nt | nt | nt | nt | nt
Cc1ccc(CNc2nc(C)nc3sc4c(c23)CCC4)cc1 | -4% | 3 | 0% | 23µM* | 18µM* | 3%
CC(C)(CC(=O)O)CC(=O)N1C[C@@H]2C[C@H](C1)c1ccc(-c3cccc(C(F)(F)F)c3)c(=O)n1C2 | 21% | nt | nt | nt | nt | nt
COc1ccccc1-n1cnc2sc(-c3ccccc3)cc2c1=O | -10% | -22 | 11% | ? | 12µM* | 21%
CCOc1ccc(CCNC(=O)c2cc3n(n2)CCCN(Cc2ccc(C)cc2)C3=O)cc1OCC | -25% | nt | nt | 9.2µM* | 15µM* | nt
COC[C@H]1C[C@@H](NC(C)=O)[C@H](O)[C@@H]1O | 105%[176 µM] | nt | nt | nt | nt | nt
